Screening results from PubChem BioAssay.
Candida biofilm = kills Candida albicans biofilms. hit rate 0.14% among 85,000. C. albicans biofilm + clotrimazole, Alamar Blue. inhibition, % at 6 µM;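 active = inhibition above 20%; inactive = inhibition below 20%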;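 note: preformed 24 hr biofilms exposed to compound for 48 hr; 0% = biofilm without compound and 100% = blank killed by clotrimazole plus chlorhexidine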
ERa coact inh = blocks coactivator binding to human estrogen receptor alpha | P03372 | inhibition, % at 25.6 µM | hit rate 1.7% among 86,000 | AID 629 | TR-FRET ER-alpha LBD / SRC-1 peptide, estradiol-bound; in the data active = inhibition above about 50%;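 note: 0% = receptor plus peptide control and 100% = peptide only without receptor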
ERa coact pot = enhances coactivator binding to human estrogen receptor alpha; P03372; TR-FRET ERalpha-LBD/SRC-Cy5 coactivator binding, 2 h; 100 = basal binding, no effect; coactivator binding (% of control), % at 25.6 µM; hit rate 1.3% among 86,000; AID 639; in the data active = activity above about 200%;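 note: binding measured in presence of low estradiol as agonist stimulus; 0% = peptide alone without receptor and 100% = receptor with peptide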
EphB4 antag = antagonists of human EphB4-ephrin-B2 interaction; P54760; inhibition, % at 7 µM; EphB4 LBD / TNYL-RAW-Alexa532 peptide, fluorescence polarization; hit rate 0.15% among 97,000; AID 720;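 active = inhibition above the screen-wide mean inhibition plus 3 SD, cut at about 15% in these data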;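 note: 0% = DMSO wells and 100% = excess unlabeled TNYL-RAW peptide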
ERb coact inh = blocks coactivator binding to human estrogen receptor beta | Q92731 | TR-FRET ER-beta LBD / SRC1-Cy5 peptide binding; receptor agonist-loaded with 1 µM estradiol | inhibition, % at 25.6 µM | hit rate 1.3% among 86,000;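 active = compounds whose percent inhibition of the receptor-coactivator binding signal exceeds about 50% in the single-dose screen, limit read from the data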;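 note: 0% = receptor plus peptide wells without compound and 100% = peptide-only wells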
MT1-MMP txn act = activates MT1-MMP transcription | hit rate 0.16% among 86,000 | activation factor at 10 µM | AID 750 | HT1080 MT1-MMP promoter luciferase reporter, luminescence, overnight; active compounds read high;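 active = activation factor of at least 2 for MT1-MMP transcription at 10 µM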
Active calls of the source: *; . = no result shown; [ ] = another dose, or the depositor's remark. Rows were chosen to be rich in hits. Some 3.2% of all compounds tested hit in one or more screens of this group.

SMILES	Candida biofilm	ERa coact inh	ERa coact pot	EphB4 antag	ERb coact inh	MT1-MMP txn act
CCc1nc(SCC(=O)c2cccs2)c2oc3ccccc3c2n1	0	-5	224*	-1	-9	1
CC1(C)CC(CC(=O)O)(c2ccccc2)CCO1 (stereo not drawn)	4	-4	122	-5	-2	1.1
CC(=O)c1cccc(OCCN2C(=O)NC(C)(C)C2=O)c1	7	16	105	3	17	1
CCOc1ccc(NC2c3ccccc3C(=O)N2Cc2ccco2)cc1 (stereo not drawn)	2	-13	86	4	-4	1.1
Cc1noc(C)c1COc1ccc(C(=O)OCC(=O)N2CC(=O)Nc3ccccc32)cc1	-7	-6	101	-1	-11	1.1
Cc1ccccc1NC(=O)c1c(-c2ccccc2)noc1C	7	-1	123	-2	5	1.1
CCC(C(=O)NCc1ccco1)n1nc(-c2ccc(OC)cc2)ccc1=O (stereo not drawn)	.	42	227*[fluorescence artefact?]	2	37	1.2
Nc1cc(-c2ccc(Br)cc2)nn1S(=O)(=O)c1cccc2nsnc12	.	.	.	-5	.	.
COc1ccc(C2C=C(c3ccc(Cl)cc3)Nc3nc(NC(C)=O)nn32)cc1 (stereo not drawn)	1	70*	172	0	22	1.1
CC1(C)Cc2c(c(N3CCOCC3)nc3sc4c(=O)[nH]cnc4c23)CS1	-3	30	83	-1	55*[fluorescence artefact?]	1.2
Cc1nn(CC(=O)Nc2ccc3c(c2)nc(CN2CCCC2)n3C)c(=O)c2ccccc12	-1	70*[fluorescence artefact?]	79	-6	40	1
O=C(c1cc2ncc(Br)cn2n1)N1CCOCC1	-1	49	36	3	58*	.
Cc1cc(NC(=O)COc2cccc3cccnc23)no1	-1	64*[fluorescence artefact?]	52	-4	50*[fluorescence artefact?]	1.1
CCOc1ccccc1NC(=O)CSc1ncnc2c1oc1ccccc12	5	31	274*[fluorescence artefact?]	-7	41	1
COc1ccc(NC(C)=O)cc1NC(=O)CN1CCN(S(=O)(=O)c2ccc(C(C)C)cc2)CC1	2	-4	249*[fluorescence artefact?]	-4	46	1
COC(=O)[C@@H]1C[C@@]2(O)[C@@H](O)[C@@H](O)[C@@H](O)C[C@H]2N1Cc1ccc(C(C)(C)C)cc1	.	.	.	.	.	1.1
CCOC(=O)N1c2ccccc2C=CC1OCC (stereo not drawn)	5	-3	619*	.	-3	1
O=C(CSc1ncnc2c1oc1ccccc12)Nc1cccc(Cl)c1	7	6	373*[fluorescence artefact?]	4	26	1.3
CCOC(=O)c1cc2c(=O)n3cccc(C)c3nc2n(Cc2ccco2)c1=NC(=O)c1cccnc1	9	55*[fluorescence artefact?]	64	-3	58*[fluorescence artefact?]	1
N=C1C(c2nc3ccccc3[nH]2)=C(O)CN1c1ccc(CC(=O)O)cc1	-1	25	52	5	58*	0.9
O=c1cc(N2CCN(c3ccccc3)CC2)[nH]c(=O)n1-c1ccccc1Cl	2	0	163	-11	-1	1.2
CCOC(=O)c1c(C)n(-c2ccc(OC)cc2)c2c(C/C(C)=N/O)c(Br)c(OC)c(O)c12	.	.	.	-4	.	.
CCc1nc(SCC(=O)NCCc2ccccc2)c2oc3ccccc3c2n1	13	42	99	2	24	1.1
CCOc1ccc(NC(=O)CCCc2cc(-c3ccc(OCC)cc3)on2)cc1	3	25	204*	8	18	1.1
O=S(=O)(Nc1ncnc2sc3c(c12)CCC3)c1ccc2ccccc2c1	-4	38	59	0	53*	1.1
SMILES	Candida biofilm	ERa coact inh	ERa coact pot	EphB4 antag	ERb coact inh	MT1-MMP txn act
COc1ccccc1CN(C(=O)Cc1cccs1)C(C(=O)NC1CCCC1)c1ccncc1 (stereo not drawn)	.	.	.	1	.	.
CCn1c(SCC(=O)N2CCOCC2)nc2sc3c(c2c1=O)CCCC3	1	8	109	5	0	1
O=c1/c(=C/c2ccco2)sc2nc(-c3ccccc3Br)nn12	-3	59*[fluorescence artefact?]	74	.	62*[fluorescence artefact?]	1.1
CCN(CC)S(=O)(=O)c1cc(C(=O)Nc2nncs2)c(Cl)cc1Cl	-1	30	115	-6	16	1
Cc1cc(-c2ccco2)c(C#N)c2nc3ccccc3n12	4	81*[fluorescence artefact?]	86	.	48	1.1
CCOC(=O)Cc1csc(NC(=O)c2cnc3scc(C)n3c2=O)n1	.	.	.	-3	.	1.1
